# Test results taken from ChEMBL document CHEMBL3988442, “University of Dundee, Small-Polar-MMV Screening Library” (2021).
# Molecular target: T1, Methionyl-tRNA synthetase, putative (Leishmania donovani (strain BPK282A1)) (UniProt E9BF75)
# T1 sequence (whole entry): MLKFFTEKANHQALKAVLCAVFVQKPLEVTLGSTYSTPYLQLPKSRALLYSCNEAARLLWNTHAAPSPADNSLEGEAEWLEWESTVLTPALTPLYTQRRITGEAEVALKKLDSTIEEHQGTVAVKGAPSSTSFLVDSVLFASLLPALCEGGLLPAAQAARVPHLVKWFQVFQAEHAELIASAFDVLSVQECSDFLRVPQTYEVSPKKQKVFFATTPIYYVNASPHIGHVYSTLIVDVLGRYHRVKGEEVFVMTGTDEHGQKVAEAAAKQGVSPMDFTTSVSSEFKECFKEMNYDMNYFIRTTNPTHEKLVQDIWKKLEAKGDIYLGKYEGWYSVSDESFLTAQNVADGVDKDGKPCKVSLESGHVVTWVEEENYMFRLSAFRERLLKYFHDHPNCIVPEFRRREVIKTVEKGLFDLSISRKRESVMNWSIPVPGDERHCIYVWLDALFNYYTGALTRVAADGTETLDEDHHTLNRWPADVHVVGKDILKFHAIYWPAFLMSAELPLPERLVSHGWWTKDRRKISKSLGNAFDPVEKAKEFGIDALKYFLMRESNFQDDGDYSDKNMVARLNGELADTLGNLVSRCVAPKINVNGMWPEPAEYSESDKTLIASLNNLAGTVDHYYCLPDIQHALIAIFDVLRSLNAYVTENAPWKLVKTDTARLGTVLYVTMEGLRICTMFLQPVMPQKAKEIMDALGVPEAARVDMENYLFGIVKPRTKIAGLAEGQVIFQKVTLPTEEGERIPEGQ
# Assay: Leishmania donovani Methionine tRNA synthetase (LdMetRS):v7. Dose response assay
# Type: functional
# Parameters: conc 80 nM, time 150 minutes
compound,measurement,setting,value
Cn1ncc2c(NCCO)nc(Nc3cccc(C(F)(F)F)c3)nc21,PXC50,MAX_EFFECT 33.39622642,< 4
same,PXC50,MAX_EFFECT 39.26940639,< 4
same,PXC50,MAX_EFFECT 40.60721063,< 4
NCC1Cc2cc(-c3nccc(N4CCC(O)CC4)n3)cc(Cl)c2O1 (stereo not given),PXC50,"BOTTOM 2.296775574, HILLSLOPE 1.512300698, MAX_EFFECT 82.17821782, TOP 96.63760695",4.5
same,PXC50,"BOTTOM 6.226174125, HILLSLOPE 1.41403245, MAX_EFFECT 85.50724638, TOP 100.0",4.49
same,PXC50,"BOTTOM -3.72600926, HILLSLOPE 1.42983, MAX_EFFECT 83.15412186, TOP 100.0",4.35
CCCCOC(=O)CNc1nc(Nc2ccc(F)c(F)c2)nc2c1cnn2C,PXC50,MAX_EFFECT 18.05225653,< 4
same,PXC50,MAX_EFFECT 18.45493562,< 4
same,PXC50,MAX_EFFECT 25.28301887,< 4
Cn1nc(Cn2ccnc2)c2c1CN(c1nccs1)C2,PXC50,"BOTTOM 0.559364067, HILLSLOPE 0.919078395, MAX_EFFECT 71.42857143, TOP 99.25901822",4.44
same,PXC50,"BOTTOM -1.637231388, HILLSLOPE 0.873521348, MAX_EFFECT 76.08695652, TOP 100.0",4.55
same,PXC50,"BOTTOM -15.97247073, HILLSLOPE 2.274903325, MAX_EFFECT 57.26795096, TOP 100.0",4.1
Cn1ncc2c(NCCO)nc(NCCN3CCOCC3)nc21,PXC50,MAX_EFFECT 4.109589041,< 4
same,PXC50,MAX_EFFECT 10.0,< 4
same,PXC50,MAX_EFFECT 11.56069364,< 4
CN(C)c1nc(N(C)C)c2cnn(C)c2n1,PXC50,MAX_EFFECT 10.25145068,< 4
same,PXC50,MAX_EFFECT 21.69421488,< 4
same,PXC50,MAX_EFFECT 22.46696035,< 4
NS(=O)(=O)c1cccnc1Nc1cc(C(=O)N2CCC2)cc(C(F)(F)F)c1,PXC50,MAX_EFFECT 2.375296912,< 4
same,PXC50,MAX_EFFECT 5.755395683,< 4
same,PXC50,MAX_EFFECT -0.429184549,< 4
CCc1[nH]c2c(CNc3cncc(C(=O)OC)n3)cc(C)cc2c1C,PXC50,MAX_EFFECT 7.798960139,< 4
same,PXC50,MAX_EFFECT 45.13888889,< 4
same,PXC50,MAX_EFFECT 45.63758389,< 4
COCCCNc1nc(Nc2ccc(F)c(F)c2)nc2c1cnn2C,PXC50,"BOTTOM 8.707474288, HILLSLOPE 1.018785888, MAX_EFFECT 82.18527316, TOP 91.55126405",4.89
same,PXC50,"BOTTOM 8.755992534, HILLSLOPE 0.77848464, MAX_EFFECT 80.25751073, TOP 100.0",4.77
same,PXC50,"BOTTOM -0.585436575, HILLSLOPE 0.774777818, MAX_EFFECT 86.07350097, TOP 105.947702",4.83
CCc1cc(N[C@@H]2CC[C@@H](N)C2)n2nc(C)c(C)c2n1,PXC50,"BOTTOM 1.026617696, HILLSLOPE 1.297008069, MAX_EFFECT 52.85961872, TOP 100.0",4.01
same,PXC50,"BOTTOM 3.147594101, HILLSLOPE 1.2343555, MAX_EFFECT 68.05555556, TOP 100.0",4.22
same,PXC50,"BOTTOM 4.251586265, HILLSLOPE 1.063316163, MAX_EFFECT 53.69127517, TOP 100.0",4.06
Cn1ncc2c(NCCO)nc(Nc3cccc(S(N)(=O)=O)c3)nc21,PXC50,MAX_EFFECT 2.127659574,< 4
same,PXC50,MAX_EFFECT 6.392694064,< 4
same,PXC50,MAX_EFFECT 11.50943396,< 4
COC1CCCCC1Nc1nc(Nc2ccc(F)c(F)c2)nc2c1cnn2C (stereo not given),PXC50,"BOTTOM 6.09090205, HILLSLOPE 1.180798676, MAX_EFFECT 57.89473684, TOP 61.13511107",4.92
same,PXC50,MAX_EFFECT 49.43396226,< 4
same,PXC50,MAX_EFFECT 49.87277354,< 4
CC(C)c1nc(N2CCC(N3CCCCCC3)CC2)c2cnn(C)c2n1,PXC50,"BOTTOM 1.611649307, HILLSLOPE 1.510978702, MAX_EFFECT 74.4966443, TOP 100.0",4.28
same,PXC50,"BOTTOM 2.404981537, HILLSLOPE 1.138566115, MAX_EFFECT 78.47222222, TOP 100.0",4.48
same,PXC50,"BOTTOM 5.527995165, HILLSLOPE 1.337567516, MAX_EFFECT 71.57712305, TOP 100.0",4.24
Cc1nc(C)n(CC2CCCN2Cc2nc(C)c3ccccc3n2)n1 (stereo not given),PXC50,"BOTTOM 0.925302431, HILLSLOPE 1.017320837, MAX_EFFECT 67.36111111, TOP 99.90284223",4.31
same,PXC50,"BOTTOM 1.588399375, HILLSLOPE 1.270951942, MAX_EFFECT 69.49740035, TOP 100.0",4.3
same,PXC50,"BOTTOM 6.646518839, HILLSLOPE 0.950758055, MAX_EFFECT 62.41610738, TOP 100.0",4.2
Cn1ncc2c(NCCCn3cnnc3)nc(Nc3ccc(F)c(F)c3)nc21,PXC50,"BOTTOM 1.83375179, HILLSLOPE 0.958532355, MAX_EFFECT 86.4608076, TOP 100.0",4.67
same,PXC50,"BOTTOM -0.68283143, HILLSLOPE 0.850398367, MAX_EFFECT 82.59187621, TOP 94.39900943",4.98
same,PXC50,"BOTTOM -3.068523854, HILLSLOPE 0.793433763, MAX_EFFECT 81.54506438, TOP 111.1617786",4.55
CCc1[nH]c2c(CNc3nc(C)cc(NC)n3)cc(C)cc2c1C,PXC50,"BOTTOM 0.67274626, HILLSLOPE 1.539733885, MAX_EFFECT 72.46376812, TOP 100.0",4.25
same,PXC50,"BOTTOM -0.906983609, HILLSLOPE 1.456210781, MAX_EFFECT 70.06802721, TOP 103.3868667",4.22
same,PXC50,MAX_EFFECT 28.19614711,< 4
Cn1ncc2c(NCCn3cccn3)nc(Nc3ccc(F)c(F)c3)nc21,PXC50,MAX_EFFECT 33.72921615,< 4
same,PXC50,MAX_EFFECT 37.33905579,< 4
same,PXC50,MAX_EFFECT 41.9729207,< 4
C1CCCN(CC2CCCN(Cc3noc(C4CC4)n3)C2)CC1 (stereo not given),PXC50,"BOTTOM 4.352296135, HILLSLOPE 1.766055102, MAX_EFFECT 53.69127517, TOP 86.72954931",4.1
same,PXC50,"BOTTOM 8.24905968, HILLSLOPE 1.172496443, MAX_EFFECT 57.63888889, TOP 100.0",4.05
same,PXC50,MAX_EFFECT 48.70017331,< 4
Cn1ncc2c(NCC3CC3)nc(Nc3ccc(F)c(F)c3)nc21,PXC50,"BOTTOM 0.0, HILLSLOPE 1.193695984, MAX_EFFECT 69.21119593, TOP 72.54722957",5.02
same,PXC50,"BOTTOM -3.303876123, HILLSLOPE 0.978123659, MAX_EFFECT 83.23699422, TOP 90.5971187",5.12
same,PXC50,"BOTTOM -7.642255371, HILLSLOPE 0.84165704, MAX_EFFECT 66.22807018, TOP 86.93864885",4.93
CN(C)S(=O)(=O)c1cccnc1Nc1cccc(C(F)(F)F)c1,PXC50,MAX_EFFECT 3.964757709,< 4
same,PXC50,MAX_EFFECT 9.867172676,< 4
same,PXC50,MAX_EFFECT -2.272727273,< 4
